These results are taken from PubChem BioAssay AID1508623 (National Center for Advancing Translational Sciences (NCATS), 2021).

Structures are written as SMILES. The campaign covered roughly 48,000 compounds. About 450 (0.94%) were called active. Another 19% or so got no clear call; they are omitted. The sample as a whole holds a higher share of actives than the screen did. A number with no mark means an inactive call. Calls follow the shape of the dose curve; as a rule, active = well fitted inhibition curve with a large enough effect; inconclusive = small, poorly fitted or top-dose-only effect; inactive = no such curve, though single readings can be large or run the other way.
Potency is read from the fitted curve at half-maximal effect.

The nature of this assay: Primary qHTS for Identification of Small Molecule Inhibitors of Huntingtin Promoter Activity. Also: nearly all actives have a fitted effect of over 50% in size. The conditions noted are these: HEK293 HTT promoter firefly luciferase reporter (activity 0% = vehicle and -100% = no light), 24 h; series mostly up to 57.5 µM; activity change, negative = inhibition: at the top concentration. The source says:
Assay Provider: Russell L. Margolis M.D.
Department Neurology, Johns Hopkins University School of Medicine, Baltimore, MD
Huntington's Disease (HD) is a neurodegenerative disorder caused by a CAG repeat expansion in exon 1 of huntingtin (HTT). While there are currently no disease-modifying treatments for HD, recent efforts have focused on development of nucleotide-based therapeutics to lower HTT expression. As an alternative to siRNA or oligonucleotide methods, we hypothesized that suppression of HTT expression might be accomplished by small molecules that either (1) directly decrease HTT expression by suppressing HTT promoter activity or (2) indirectly decrease HTT expression by increasing the promoter activity of HTT-AS, the gene antisense to HTT that appears to inhibit expression of HTT.
We developed and employed a high throughput screen for modifiers of HTT and HTT-AS promoter activity using luminescent reporter HEK293 cells; of the 52,041 compounds tested, we identified 898 replicable hits. We used a rigorous stepwise approach to assess compound toxicity and the capacity of the compounds to specifically lower huntingtin protein in 5 different cell lines, including HEK293 cells, HD lymphoblastoid cells, mouse primary neurons, HD iPSCs differentiated into cortical-like neurons, and HD hESCs. We found no compounds which were able to lower huntingtin without lowering cell viability in all assays, though the potential efficacy of a few compounds at non-toxic doses could not be excluded.
SEQUENCE No. (1, 2, 3, etc.); […] (e.g., Cells, Incubation, Reagent, etc.); VALUE and DESCRIPTION.
1; Reagent; 4 uL; 2,500 Hek293 luciferase reporter cells per wells
3; Compound; 23 nL; Control inhibitor / compound library
5; Reagent; 2.5 uL; Firefly Luc reagent; Dual-Glo Luciferase Reporter Assay System (Promega)
6; Time; 10 min; room temperature incubation
7; Detection; Luminescence; FLuc
NOTES (numbers refer to sequence above)
1; High-throughput screening, measuring luminescence from a Hek293 luciferase reporter, was performed in 1,536 well white-walled tissue-culture treated plates. 2,500 cells were plated in 4 µL of Opti-MEM per well using a Multidrop Combi Reagent Dispenser (ThermoFisher).
2; Assay plates were cultured for 24 hours.
3; Control inhibitor (PTC124; final concentration of 50 uM) and compound library (at final concentrations of 460 nM - 57.5 uM) were added to the assay plate using the Kalypsis Pintool Robotic System equipped with 1536 pinheads.
4; Cells were then incubated for 24 hours at 37 degrees C prior to luminescence measurements.
5; In all cases, luminescence was measured using the Dual-Glo Luciferase Reporter Assay System (Promega) following the manufacturer's instructions.
6; Room temperature incubation.
7; Luminescence signal was obtained using the PerkinElmer ViewLux plate reader. Results were normalized to vehicle control (0% activity) and zero RLU (-100% activity).
As for `O=C(Nc1ccc2nc(SCC(=O)N3CCc4ccccc43)sc2c1)c1ccccc1F`, the “activity change, negative = inhibition” value was -3.2%.
Same read-out and setting: then `CCOC(=O)c1ccc(NC(=O)C2CC(=O)N(c3ccc(C(C)C)cc3)C2)cc1` (stereo unspecified), with 4.03%; and `N#Cc1ccc(-c2cccs2)nc1SCc1ccc(Br)cc1`, with 12.7%; and `COc1c(Cl)cc(Cl)cc1C(=O)Nc1cccc2cccnc12`, with -11.6%.
Consider `COc1cccc(-n2c(=O)c3c(C)c(C(=O)N(C)C)sc3n(Cc3cccc(C)c3)c2=O)c1`, for which the “activity change, negative = inhibition” value is -4.23%.
As to `O=C(Cn1c(-c2cccs2)cc2ccccc21)NCCc1ccc(Cl)cc1`, the “activity change, negative = inhibition” value was -23.6%.
For `CCC(Sc1nnc(-c2ccc(OC)cc2)c(-c2ccc(OC)cc2)n1)C(=O)NC1CCCCC1` (stereo unspecified), the “activity change, negative = inhibition” value was 5.07%.
Take `Cc1cc(C)cc(NC(=O)CSc2oc(-c3ccccc3)nc2S(=O)(=O)c2ccc(Cl)cc2)c1`: the “activity change, negative = inhibition” value was -14.6%.
With `CCOc1ccc2nc(N3CCCC(C(=O)Nc4cc(C)ccc4C)C3)sc2c1` (stereo unspecified), the “activity change, negative = inhibition” value was 38.3%.
On the same count and under the same terms, then `CS(=O)(=O)c1ccc(-c2nnc(NC(=O)c3ccc4c(c3)OCCO4)o2)cc1`, with -5.72%.
On to `CC(=O)Nc1ccc(S(=O)(=O)N2CCN(c3ccccc3)CC2)cc1`, for which the “activity change, negative = inhibition” value was -26.9%.
Turning to `Cc1ccc(-c2noc(CSc3nnc(-c4ccc(Cl)cc4)n3C)n2)cc1`, the “activity change, negative = inhibition” value was -27.1%.
With `CC(C)CC(=O)NCC(c1ccc2c(c1)OCO2)N1CCN(c2ccc(F)cc2)CC1` (stereo unspecified), the “activity change, negative = inhibition” value was -14.9%.
As for `COc1cccc(Cn2c(SCc3ccc(C(=O)N4CCCCC4)cc3)nc3ccncc32)c1`, the Potency is 12.6 µM (active).
As for `Cc1cccc(N2CCN(C(=O)c3oc(=O)c4ccccc4c3-c3ccccc3)CC2)c1C`, the “activity change, negative = inhibition” value was -9.19%.
As for `COc1ccc(-c2cccc(NS(=O)(=O)c3cc(C)c(OC)c(C)c3C)c2)nn1`, the Potency was 11.2 µM (active).
Consider `CCOc1ccc(NC(=O)C(CC(C)C)N2Cc3ccccc3C2=O)cc1` (stereo unspecified), for which the “activity change, negative = inhibition” value was -25.6%.
Same read-out and setting: next, `C[C@@H](NC(=O)c1ncnc(N)c1Cl)c1ncc(C(=O)Nc2cc(C(F)(F)F)c(Cl)cn2)s1`: -16.3%; `Cc1sc(C2C(C#N)=C(N)N(c3cccc(Cl)c3)C3=C2C(=O)CCC3)cc1CN1CCOCC1` (stereo unspecified): -8.58%.
Same read-out and setting: then `Cc1cccc(N2CCN(C(=O)COCc3cc(-c4ccc5c(c4)OCO5)on3)CC2)c1C`, with -5.06%; and `Cc1cccc(C(=O)NCCc2nc3ccccc3n2Cc2ccccc2Cl)c1`, with 0.0337%.
As to `COc1ccc(CCNS(=O)(=O)c2cc(-c3cc(C)no3)ccc2C)cc1OC`, the “activity change, negative = inhibition” value was -17.2%.
In the case of `O=C(Nc1cccc(-c2nc3ccccc3o2)c1)c1cccc(Br)c1`, the “activity change, negative = inhibition” value was -18.9%.
For the compound `COc1cc(C(=O)NCC(c2ccc(Cl)cc2)N2CCOCC2)cc(OC)c1OC` (stereo unspecified), the “activity change, negative = inhibition” value is -3.92%.
With `Cc1cccc(CSc2nc3ccncc3n2Cc2ccc(C(=O)O)cc2)c1`, the “activity change, negative = inhibition” value was 4.83%.
For the compound `CC1CCN(c2nc3ccc(C(=O)N4CCN(c5ccccc5)CC4)cc3s2)CC1`, the Potency was 1.12 µM (active).
In the case of `Cc1ccc(NC(=O)C2CCN(S(=O)(=O)c3cc(-c4noc(C)n4)ccc3C)CC2)c(C)c1`, the Potency was 11.2 µM (active).
Consider `CCCCNc1ccc(-c2nc(-c3ccncc3)no2)cc1[N+](=O)[O-]`, for which the “activity change, negative = inhibition” value was 0.996%.
With `CC(=O)c1cccc(Nc2ccc3cc(S(=O)(=O)N4CCC(C)CC4)ccc3n2)c1`, the “activity change, negative = inhibition” value was -11.7%.
The same measure, in the same setting: next, `COc1ccc(-c2noc(-c3ccc(N4CCN(c5ccccc5)CC4)c([N+](=O)[O-])c3)n2)cc1OC`: -7.68%.
Same read-out and setting: then `COc1ccc(NC(=O)c2ccco2)cc1NC(=O)c1ccc(C#N)cc1F`, with -8.77%; and `CCOc1ccc(OCC)c(Nc2nc3ccccc3n3nnnc23)c1`, with -15.9%; and `CCC1CN(S(=O)(=O)c2cc(-c3cc(C)no3)ccc2C)c2cc(C)ccc2O1` (stereo unspecified), with -13.3%.
On the same count and under the same terms, then `Cc1ccc2c(=O)c(C(=O)c3ccc(Cl)cc3)cn(CC(=O)NC3CCCCC3)c2n1`, with 12.6%; and `Cc1ccc(NC(=O)CSc2nc3c([nH]c4ccccc43)c(=O)n2-c2ccccc2)c(C)c1`, with -11.7%; and `CCCn1c(NCc2ccc(N(CC)CC)cc2)nc2ccccc21`, with -20.8%.
With `COc1ccc(NC(=O)CCCN2C(=O)CCn3nc(-c4cn(C)c5ccccc45)cc32)cc1OC`, the “activity change, negative = inhibition” value is 0%.
Consider `Cc1ccc(SCC(=O)Nc2ccc3oc(-c4ccccc4F)nc3c2)cc1`, for which the “activity change, negative = inhibition” value was 0%.
The same measure, in the same setting: then `Cc1ccc(Cl)cc1N(C)C(=O)Cn1nc(Cc2cccnc2)c2ccccc2c1=O`, with -22%; and `Cc1ccc(-n2cnc3cc(C(=O)NCCC4=CCCCC4)ccc32)cc1Cl`, with -5.68%; and `COC(=O)c1ccc(OC)c(Cn2c(=O)n(Cc3ccccc3)c(=O)c3c2c2cc(OC)ccc2n3C)c1`, with -9.45%.
Turning to `CCc1cccc(NC(=O)CN(C)S(=O)(=O)c2ccc3[nH]c4c(c3c2)CCCC4)c1`, the “activity change, negative = inhibition” value was -24.5%.
`Cc1ccccc1-c1nc(CS(=O)(=O)CC(=O)NC(C)c2ccccc2)c(C)o1` (stereo unspecified): the “activity change, negative = inhibition” value was -27.7%.
As to `CCCCCn1c(=O)[nH]c2cc(C(=O)Nc3cc(C)cc(C)c3)ccc2c1=O`, the “activity change, negative = inhibition” value was -2.81%.
As to `CCOC(=O)c1ccc(NC(=O)Cn2c(=O)cc(C)c3c(C)nn(-c4cccc(F)c4)c32)cc1`, the “activity change, negative = inhibition” value is -8.8%.
On the same count and under the same terms, then `COc1ccc(S(=O)(=O)NCc2cccn2Cc2cccc(C)c2)cc1`, with 0%.
